# Screens from PubChem BioAssay.
# Sampled rows, rich in hits. Any-hit rate of the full collection: about 3%.
# SENP6 block: SENP6 protease inhibitors, primary screen, biochemical, luminescence, uHTS; Sentrin-specific protease 6 (Homo sapiens), Q9GZR1; inhibition, % at 10 µM; AID 2599, 2010; hit rate 1.8% among 330,000; Recombinant SENP6 catalytic domain, aminoluciferin luminescence;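 active means inhibition above about 50% at the single tested dose, limit read from the data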;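 further: plate controls were DMSO wells with enzyme for no effect and DMSO wells lacking enzyme for full effect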
# C8 TRAIL sens: viability loss with TRAIL in NB7+C8 cells, primary screen, TRAIL sensitizer project, cell-based, ATPlite luminescence; inhibition (viability loss, TRAIL sensitization), % at 10 µM; AID 624354, 2012; hit rate 1% among 360,000;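 active means compounds causing at least 50% loss of cell viability in the single-dose screen, relative to plate controls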
# PPC-1+TRAIL kill: compounds killing PPC-1 cancer cells with TRAIL present, primary screen, TRAIL potentiator project, ATPLite luminescence, uHTS. AID 1443, 2008. hit rate 0.41% among 220,000. cell killing (% activity), % at 4 µM or 5 µM. PPC-1 cells + TRAIL, ATPLite viability luminescence;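 active means cell killing above 50% in the first pass at 4 µM, then a duplicate retest at 5 µM averaging 50% or more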;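 further: plate controls were cells with TRAIL plus DMSO for no effect and medium-only wells lacking cells for full effect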
# SENP8 block-1: human SENP8 protease inhibitors, primary screen, biochemical, fluorescence, Nedd8 protein substrate, uHTS. inhibition, % at 20 µM. recombinant SENP8. AID 602440, 2012. hit rate 0.64% among 360,000. Sentrin-specific protease 8 (Homo sapiens), Q96LD8; in the data active means inhibition mostly above about 40%, no sharp cut-off; inactive means mostly below about 27%
# Target sequence (Q96LD8 whole entry, looked up): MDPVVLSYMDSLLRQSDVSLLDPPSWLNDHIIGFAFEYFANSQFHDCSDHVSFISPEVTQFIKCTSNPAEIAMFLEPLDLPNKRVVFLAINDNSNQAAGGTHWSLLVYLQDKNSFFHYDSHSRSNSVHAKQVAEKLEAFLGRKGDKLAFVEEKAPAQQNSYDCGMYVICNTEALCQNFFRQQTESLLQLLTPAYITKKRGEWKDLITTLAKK
# SENP7 block: SENP7 protease inhibitors, primary screen, biochemical, luminescence, uHTS. recombinant SENP7, Z-RLRGG-aminoluciferin luminescence, 40 min. hit rate 1.5% among 330,000. inhibition, % at 5 µM. Sentrin-specific protease 7 (Homo sapiens), Q9BQF6. AID 434973, 2010;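 active means inhibition above about 50% at the single test dose, limit read from the data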;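 further: plate controls were DMSO with enzyme for no effect and no enzyme buffer wells for full effect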
# Target sequence (Q9BQF6 706-1050 limits assumed): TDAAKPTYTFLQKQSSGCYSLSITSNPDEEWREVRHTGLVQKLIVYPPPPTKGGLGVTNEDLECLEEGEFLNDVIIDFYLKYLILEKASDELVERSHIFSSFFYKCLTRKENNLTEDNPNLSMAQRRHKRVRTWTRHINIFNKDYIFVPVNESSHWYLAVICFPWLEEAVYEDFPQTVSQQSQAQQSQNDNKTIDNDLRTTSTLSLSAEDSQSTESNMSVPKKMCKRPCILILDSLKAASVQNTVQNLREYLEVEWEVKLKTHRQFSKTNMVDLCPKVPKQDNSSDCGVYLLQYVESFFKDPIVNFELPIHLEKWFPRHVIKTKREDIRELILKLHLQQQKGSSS
# SENP8 block-2: SENP8 protease inhibitors, primary screen, biochemical, luminescence; Sentrin-specific protease 8 (Homo sapiens), Q96LD8; hit rate 1.2% among 330,000; purified SENP8, Z-RLRGG-aminoluciferin cleavage; inhibition, % at 10 µM; in the data active means inhibition above about 50%
# Numbers without * were called inactive; i = inactive; . = no result given.
SMILES,SENP6 block,C8 TRAIL sens,PPC-1+TRAIL kill,SENP8 block-1,SENP7 block,SENP8 block-2
Oc1cc(O)cc(-c2cc3ccc(O)cc3o2)c1,48,13,.,-255,25,53*
CCOc1nc(-c2ccccc2)ccc1-c1noc(-c2cccs2)n1,-13,8,-21,-101,-8,-13
CN(Cc1cnc2nc(N)nc(N)c2n1)c1ccc(C(=O)NC(CCC(=O)O)C(=O)O)cc1 (configuration not stated),.,81*,.,i,.,.
CC[n+]1c(/C=C/c2c[nH]c3ccccc23)ccc2cc(C)ccc21,-9,.,92*,.,1,6
CN(C)c1ccc(C=c2c3cc(O)ccc3n3c2cc(-c2ccccc2)[n+]3C)cc1,.,51*,.,-43,.,.
COc1ccc(OCC(=O)N/N=C(\C)c2cc3ccccc3o2)cc1,-7,64*,40,3,2,4
NC(Cc1ccc(Cl)cc1)c1csc(NC(=O)NCC2CCCCC2)n1 (configuration not stated),.,86*,.,18,.,.
CC1=Nc2cccc3cccc(c23)N1,14,-1,5,47*,13,4
COc1cc(/C=C2\SC(=S)N(NS(=O)(=O)c3ccc(C)cc3)C2=O)ccc1O,-10,-7,9,16,6,0
O=C1Nc2ccccc2SC1c1ccccc1 (configuration not stated),.,-2,.,11,.,.
CCC(=O)Nc1ccc(C(=O)N/N=C/c2ccccc2[N+](=O)[O-])cc1,-9,7,20,-4,3,-2
c1csc(-c2nc3ccccc3s2)c1,86*,0,-4,-447,80*,78*
CC(C)(C)c1cc(C2COC(=O)COCCOCC(=O)OCCOCCO2)cc(C(C)(C)C)c1O (configuration not stated),.,-12,.,5,.,.
C=Cc1ncc(OC)c2c1[nH]c1ccccc12,-14,66*,.,-244,0,-3
COC(=O)CCSCC(=O)N1N=C(c2ccc(OC)cc2)CC1c1cccc(OC)c1OC (configuration not stated),-5,0,6,-9,7,3
Nc1cccc2c(O)cc(S(=O)(=O)O)cc12,.,-2,.,i,.,.
CSC1=C(C#N)C(c2ccccc2)C(C(C)=O)=C(C)N1 (configuration not stated),5,10,-9,-18,1,-4
O=C(N/N=C/c1ccc([N+](=O)[O-])o1)c1cc(-c2ccc(-c3ccccc3)cc2)nc2ccccc12,20,87*,80*,-412,7,1
Cc1cc(C)cc(C(=O)Nc2nnc(SCC(=O)N3CCCc4ccccc43)s2)c1,-48,8,18,-26,-15,-11
Cc1ccc(C2=NNC(=Nc3ccc(F)cc3)SC2)cc1,.,15,12,-32,.,.
COc1cccc(N(C(=O)CCl)C(C(=O)NCCc2ccccc2)c2cccs2)c1 (configuration not stated),.,96*,35,7,.,.
Cc1ccc(C)c(N/C=C(\C#N)c2nc3ccccc3o2)c1,2,2,.,4,-5,-5
CCc1ccc(-c2cc(C(=O)NCc3ccccn3)c3ccccc3n2)cc1,-16,60*,26,-206,1,-7
c1cncc(-c2nc3cc(Cc4ccc5oc(-c6cccnc6)nc5c4)ccc3o2)c1,.,.,-31,.,.,.
COC(=O)c1ccc(COC(=O)[C@@H]2CC(O)CN2S(=O)(=O)c2ccccc2[N+](=O)[O-])cc1 (some centres not stated),-23,-1,.,31,-7,-14
SMILES,SENP6 block,C8 TRAIL sens,PPC-1+TRAIL kill,SENP8 block-1,SENP7 block,SENP8 block-2
O=C(CSc1nnc(NC(=O)C2CCC2)s1)Nc1ccccc1F,-4,14,.,6,2,6
Cc1ccc(OCCNC(=O)CNC(=O)c2ccc(Cl)c([N+](=O)[O-])c2)cc1,-15,-13,.,2,-8,-20
Oc1ccc(/C=N/Nc2nccnc2Cl)c(O)c1,96*,3,36,-122,101*,96*
Cc1cc(C(=O)CCC(=O)NCc2ccccc2F)c(C)s1,-15,11,.,-34,-15,-9
Cn1nccc1C(=O)N/N=C/c1cccnc1,-13,-5,11,15,9,61*
CC1=NN(c2ccccc2)C(=O)C1=C(C)C,-4,-4,7,41*,5,0
Cc1ccc(-n2c(C)cc(C(=O)CSc3nncs3)c2C)cc1,-14,36,21,16,1,6
CCOc1cc(/C=N\NC(=O)c2ccc(NC(=O)C(C)(C)C)cc2)ccc1OC(=O)c1cccc(C)c1,-22,59*,13,-5,3,0
O=C(Nc1ccccn1)c1ccc2c(=O)n3c(nc2c1)CCCCC3,27,60*,.,11,15,0
COc1ccc(-c2cc(=O)c3c(O)c(OC)c(OC)c(OC)c3o2)cc1,.,1,.,19,.,.
CCOc1ccc2nc(NC(=O)CN3CCC(n4nnc5cc(C(F)(F)F)ccc54)CC3)sc2c1,-6,56*,13,12,-10,-11
O=c1cc(-c2cccc(F)c2)oc2ccccc12,.,13,.,9,.,.
CC(C)(CNC(=O)c1ccc(Br)o1)CNC(=O)c1ccc(Br)o1,5,0,.,1,-3,3
COc1ccccc1NC(=S)NCc1cccnc1,5,-2,21,17,2,-1
CN(C)CCCNC(=O)C[C@H]1C[C@H](C(=O)N2CCCCC2)[C@@]2(CCc3ccccc3)c3[nH]c4ccc(Cl)cc4c3CCN2C1=O,.,66*,.,26,-2,.
COc1ccc(NS(=O)(=O)c2ccc3c(c2)CCC(=O)N3)cc1O,-8,7,.,-2,4,5
CCOC(=O)c1c(N)sc(C(N)=O)c1C,-1,-14,-12,10,-4,-4
Cc1cccc(-c2cc3nc(C)cc(N4CC(C)CC(C)C4)n3n2)c1 (configuration not stated),-15,-2,0,-221,-9,-6
CCn1c(C)nc2cc(C(=O)OC)ccc21,-11,0,.,11,-4,-4
Cc1cc(C)cc(NC(=O)c2cc(C)n(Cc3cccs3)c2C)c1,-11,51*,42,-4,-2,-25
C/C(CC(=O)Nc1ccccn1)=N\NC(=O)C(=O)Nc1cccc(C)c1,8,8,11,7,0,-5
CCNC(=S)NS(=O)(=O)c1ccccc1,7,-4,-31,42*,3,2
CC1=NC(=O)C(N=Nc2ccccc2C(=O)O)N1c1ccccc1 (configuration not stated),-7,5,0,48*,4,-2
CCOc1cc(/C=N\NC(=O)c2ccc(NC(=O)C(C)(C)C)cc2)ccc1OC(=O)c1ccc(C)cc1,-11,15,12,11,-5,-2
Cc1cc(C)cc(N(C(C)C(=O)NCCC2=CCCCC2)S(C)(=O)=O)c1 (configuration not stated),-6,-5,7,4,5,-9
